This passage reports outcome results from PubChem BioAssay AID652044 (Broad Institute, 2013).

Results with a measured potency or affinity are listed apart. Active and inactive are the calls of the source.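 The calls were made as follows: active = cell-killing curve whose half-maximal dose falls at or below double the top accepted dose; inconclusive = flat fit with drops of 30 to 70%, or poor fit; inactive = the rest, including signal rises.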

The test in a line: viability loss in mouse NIH3T3 cells – cell-based, CellTiter-Glo luminescence, dry powder, cytotoxicity control for PglD inhibitor project, dose response (AID 652044). Conditions: CellTiter-Glo ATP luminescence, 48 h; series mostly up to 26 µM. In general terms: Cellular ATP, detected with luciferase, serves as a proxy for viable cell number.
As to `CO[C@H]1CN(C)C(=O)c2cc(NC(C)=O)ccc2OC[C@@H](C)NC[C@@H]1C`, the molecule was classed as inactive. Next, `CO[C@@H]1CN(C)C(=O)c2ccc(NS(C)(=O)=O)cc2OC[C@@H](C)N(C(=O)C2CCOCC2)C[C@H]1C`: “inactive”. For `O=C(N[C@H]1C=C[C@@H](CC(=O)N2CCCCC2)O[C@H]1CO)c1ccc2c(c1)OCO2`, the molecule was classed as inactive. Next, `O=C(C[C@@H]1CC[C@@H]2[C@H](COC[C@@H](O)CN2Cc2ccc(F)cc2)O1)N1CCc2ccccc2C1`: “inactive”; `C/C=C/c1cnc2c(c1)C(=O)N([C@@H](C)CO)C[C@H](C)[C@@H](CN(C)C(=O)c1cccnc1)O2`: “inactive”; `CCC(=O)Nc1ccc2c(c1)OC[C@@H](C)N(Cc1ccccn1)C[C@@H](C)[C@H](OC)CN(C)C2=O`: “inactive”. The value for `CC(=O)N[C@H]1CC[C@H](CC(=O)NCc2ccc(Cl)cc2)O[C@H]1CO` was “inactive”. Next, `C[C@H]1CN([C@@H](C)CO)C(=O)c2cccc(NC(=O)Nc3ccccc3)c2O[C@H]1CN(C)C`: “inactive”; `O=C(C[C@@H]1C[C@@H]2c3cc(NC(=O)NC4CCCCC4)ccc3O[C@@H]2[C@@H](CO)O1)NCc1cccnc1`: “inactive”. Regarding `CC=Cc1ccc2n(c1=O)C[C@@H]1[C@@H](CO)[C@H](C(=O)NCCOC)[C@H]2N1Cc1nccs1` (mixture of isomers), the outcome was inactive.

For the molecule `Cc1noc(C)c1NC(=O)Nc1cccc2c1O[C@H](CN(C)C(=O)Nc1cccc3ccccc13)[C@@H](C)CN([C@H](C)CO)C2=O`, the molecule was classed as inactive. The value for `COCC#Cc1cnc2c(c1)C(=O)N([C@@H](C)CO)C[C@H](C)[C@@H](CN(C)C(=O)C1CCC1)O2` was “inactive”.
